Screens from PubChem.
Hits are enriched below; roughly 21% of the tested compounds scored in any of these assays.
SARS PLP yeast = blocks SARS-CoV papain-like protease in a yeast assay; S. cerevisiae expressing SARS-CoV PLpro, growth rescue; Potency, µM (doses to about 32.9 µM), usual class: activators; 330,000 tested, 0.19% active; also: nearly all actives have a fitted effect of over 55% in size
Pf growth 96h = P. falciparum growth inhibition at 96 hour, primary screen for plastid delayed-death inhibitors | P. falciparum luciferase reporter growth, 96 h | Potency, µM (doses to about 28.7 µM), actives largely listed as inhibitors | 320,000 tested, 6.9% active | AID 504834; active = well fitted inhibition curve with a large enough effect; inconclusive = small, poorly fitted or top-dose-only effect, or another doubt; inactive = no such curve, though single readings can be large or run the other way
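Compounds incubated with erythrocytes infected by luciferase-expressing P. falciparum (2% hematocrit, 0.05% parasitemia final) for 96 hours, 37 C in 5% CO2. Growth inhibition scored as decreased luciferase luminescence.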
NS1 inh = blocks influenza NS1 protein function; Potency, µM (highest dose often 46.1 µM); 270,000 tested, 0.4% active; AID 2326; also: actives are rising curves; nearly all actives have a fitted effect of over 50% in size
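Recovery from NS1-induced slow growth read by OD600 in budding yeast switched to galactose assay medium (pH 6.0, -URA) at 1:100 dilution. Compound 23 nl per well; the matching strain lacking NS1 serves as control.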
Pf growth 48h = P. falciparum growth inhibition at 48 hours (one generation); 310,000 tested, 5.9% active; AID 504832; P. falciparum luciferase growth in erythrocytes, 48 h; Potency, µM (top dose mostly 28.7 µM), actives largely listed as inhibitors; active = well fitted inhibition curve with a large enough effect; inconclusive = small, poorly fitted or top-dose-only effect, or another doubt; inactive = no such curve, though single readings can be large or run the other way
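Parasite viability was followed by luminescence of a genomically integrated firefly luciferase. Cultures held 0.1% parasitemia at 2% hematocrit (final), incubated under 5% CO2 at 37 C.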
Cycloheximide cs = counter-screen for Shiga toxin inhibitors: cycloheximide protein synthesis inhibition | 300,000 tested, 12% active | max response, % | cell reporter, cycloheximide protein synthesis inhibition counterscreen; in the data active = max response mostly above about 13%, no sharp cut-off; inactive = mostly below about 14%; also: read at 38.3 µM for the half of the compounds with a filed dose
Shiga toxin inh = Shiga toxin inhibition. AID 2315. 290,000 tested, 9.2% active. Vero cells, Shiga toxin protein synthesis inhibition reporter. inhibition, % at 38.7 µM; in the data active = inhibition mostly above about 28%, no sharp cut-off; inactive = mostly below about 43%
Each line names hits and unclear results; the compound was inactive in the other large screens; ! = a repeat was not active. Unless noted, calls follow the shape of the full dose curve.

Cc1ccc(C)c(N=Nc2ccc(O)c3ncccc23)c1	SARS PLP yeast inconclusive, Pf growth 96h inconclusive, Pf growth 48h 2.08µM, Cycloheximide cs 42.9, Shiga toxin inh 151.0 (no result: NS1 inh)
Cc1ccc(NC(=S)NC2CCN(Cc3ccccc3)CC2)cc1	Pf growth 96h inconclusive, Pf growth 48h inconclusive
COc1ccc(OCC(O)CNC(=O)/C=C/c2cccc([N+](=O)[O-])c2)cc1 (configuration not stated)	none (no result: NS1 inh)
Cc1cccc(OCCCN2CCCCCC2)c1	none
Nc1ccnc(=O)[nH]1	none (no result: SARS PLP yeast, NS1 inh, Cycloheximide cs, Shiga toxin inh)
CC(C)NC(NC(=O)/C=C/c1ccccc1)C(Cl)(Cl)Cl (configuration not stated)	Pf growth 96h 1.04µM
CC(C)(C)NC(=O)C(c1ccncc1)N(C(=O)Cn1nnc(-c2cccs2)n1)C1CCCCC1 (configuration not stated)	Pf growth 48h 9.3µM
CN1C2CCC1CC(OC(=O)c1c[nH]c3ccccc13)C2 (configuration not stated)	Pf growth 96h inconclusive, Pf growth 48h 12µM!
COC(=O)[C@]1(C)N[C@H](c2ccc(SC3CCCCC3)cc2)[C@@H]2C(=O)N(C)C(=O)[C@@H]21	Pf growth 96h inconclusive, Pf growth 48h inconclusive (no result: NS1 inh, Cycloheximide cs, Shiga toxin inh)
COc1ccccc1N1CCN(C(=O)Cc2c(C(=O)O)[nH]c3ccc(Cl)cc23)CC1	Pf growth 48h 10µM (no result: NS1 inh)
COc1ccc2c(C)cc(=O)oc2c1C	Pf growth 96h 5.9µM (no result: Pf growth 48h)
O=C(Nc1ccccc1)c1snc2c(=O)[nH]cnc12	Cycloheximide cs 16
Cc1sc2c(c1C)CN(Cc1ccco1)CN2C(=O)c1ccccc1	none (no result: SARS PLP yeast, Pf growth 96h, Pf growth 48h, Cycloheximide cs, Shiga toxin inh)
CC(O)Cc1cn([C@@H](CCCCNC(=O)OC(C)(C)C)C(=O)N2CCN(C(=O)OC(C)(C)C)CC2)nn1 (some centres not stated)	none
O=C1c2oc3ccccc3c(=O)c2C(c2cccc(O)c2)N1CCCN1CCOCC1 (configuration not stated)	none (no result: Pf growth 48h)
O=C(/C=C/c1ccco1)NC(=S)Nc1cccc(C(=O)O)c1	Pf growth 96h inconclusive, Cycloheximide cs 23, Shiga toxin inh 45 (no result: Pf growth 48h)
CC(=O)N1CCN(c2ccccc2NC(=O)c2ccc(Br)o2)CC1	none
CCN(c1ccc(OCC(=O)OCC(=O)Nc2ccc(F)c(F)c2F)cc1)S(=O)(=O)c1ccccc1	none
Cc1ccc(C(=O)N/C(=C\c2ccc(Cl)cc2)C(=O)NCCCN2CCOCC2)cc1	none
COc1cccc(CSCC(=O)NCCc2ccccc2)c1OC	none
CSc1nc(Sc2ccc(Cl)cc2)c2ccccc2n1	Pf growth 96h 4.65µM, Pf growth 48h 2.62µM
O=[N+]([O-])c1cc(S(=O)(=O)N2CCCCC2)ccc1NCCCN1CCOCC1	Pf growth 96h 1.47µM, Pf growth 48h inconclusive, Shiga toxin inh 42.1 (no result: NS1 inh)
COc1cc(C(C(=O)NC(C)(C)C)N(Cc2ccccc2)C(=O)c2cnccn2)cc(OC)c1OC (configuration not stated)	Pf growth 96h inconclusive
CCOc1ccc(NC(=O)c2cccc3c2C(=O)N(Cc2cccnc2)C3)cc1	Pf growth 48h inconclusive
CNC(=O)CCc1[nH]c2ccccc2c1Sc1ccccc1	Pf growth 96h 5.2µM, Pf growth 48h inconclusive
Cc1ccc(S(=O)(=O)N2CCN(S(C)(=O)=O)C2C)cc1 (configuration not stated)	none (no result: SARS PLP yeast, NS1 inh, Cycloheximide cs, Shiga toxin inh)
CCCCCc1nnc(NC(=O)C2COc3ccccc3O2)s1 (configuration not stated)	Cycloheximide cs 30, Shiga toxin inh 39 (no result: NS1 inh)
COc1cccc(CNC(=O)CCC2CCCN(C(=O)c3cc(C4CC4)[nH]n3)C2)c1 (configuration not stated)	Cycloheximide cs 17, Shiga toxin inh 34
COc1cc(/C=C2\C(C)=C(C#N)c3nc(N)c(C#N)c(C)c32)ccc1OCC(=O)O	none
CCC1=Nc2cc(C(=O)NCCN3CCOCC3)ccc2Sc2ccccc21	Pf growth 96h inconclusive
CC(C)(C)OC(=O)NCCCCCNC(=O)c1[nH]cnc1C(=O)NC1CCN(C(=O)OC(C)(C)C)CC1	Pf growth 96h 2.1µM, Pf growth 48h 9.3µM (no result: NS1 inh, Cycloheximide cs, Shiga toxin inh)
COc1ccccc1OCC(=O)Nc1nnc(-c2ccco2)s1	Cycloheximide cs 47.1
CCCC(C(=O)NCc1ccccc1)N(C(=O)Cn1nnc(-c2cccs2)n1)c1ccc2c(c1)OCCO2 (configuration not stated)	SARS PLP yeast inconclusive, Pf growth 96h inconclusive, Pf growth 48h inconclusive
COC(=O)CC1C(=O)NCCN1C(=S)Nc1ccc(F)cc1 (configuration not stated)	Pf growth 96h 3.7µM
OC1CCCN(C(=S)NCc2ccccc2)C1 (configuration not stated)	Pf growth 96h 3.3µM
CCOc1ccc2cc(C#N)c(SCC(=O)N3CCC(C)CC3)nc2c1	Pf growth 48h 9.3µM
C=NC(C(=O)NC1C(=O)N2C1SC(C)(C)C2C(=O)O)c1ccccc1 (configuration not stated)	none (no result: SARS PLP yeast, NS1 inh, Cycloheximide cs, Shiga toxin inh)
COc1cc(CO)cc(Br)c1OCC(=O)Nc1cccc2ccccc12	Pf growth 96h inconclusive (no result: NS1 inh)
C=CCN=c1scc(-c2ccccc2)n1/N=C/c1ccccn1	Pf growth 96h inconclusive, Cycloheximide cs 19.6, Shiga toxin inh active
O=C(COc1ccccc1)NNc1c2ccccc2nc2ccccc12	Pf growth 48h 5.22µM
CN1CCN(C(=O)c2cc(-c3cccc(Cl)c3)on2)CC1	Cycloheximide cs 34
O=C(NC1CCCCC1)c1cc2cc(Br)ccc2o1	Cycloheximide cs 58.3, Shiga toxin inh 75.7
C[C@@H]1C(=O)N(S(=O)(=O)c2ccccc2[N+](=O)[O-])[C@H]1c1ccc(-c2ccccc2)cc1	none (no result: SARS PLP yeast, Pf growth 96h, NS1 inh, Pf growth 48h)
CCN(CC)CCOC(=O)C(C)(c1ccccc1)c1ccccc1	Pf growth 96h 11µM, Pf growth 48h inconclusive (no result: SARS PLP yeast, NS1 inh, Cycloheximide cs, Shiga toxin inh)
COc1cc(NC(=O)CNc2ccc(Cl)c(S(=O)(=O)N3CCOCC3)c2)cc(OC)c1	Pf growth 96h inconclusive, Pf growth 48h 5.2µM (no result: NS1 inh, Cycloheximide cs, Shiga toxin inh)
Cc1ccc(CN2CCN(Cc3ccncc3)CC2CCO)o1 (configuration not stated)	Pf growth 96h inconclusive
O=c1cc(/C=C/c2ccccc2)oc2ccccc12	Pf growth 48h inconclusive, Cycloheximide cs 47, Shiga toxin inh 107
N#Cc1cc2c(nc1SCC(=O)Nc1nccs1)CCCCC2	SARS PLP yeast inconclusive, Cycloheximide cs 49.2, Shiga toxin inh 94.1
O=C(NCc1nnnn1-c1ccc(Cl)cc1)c1ccc(Br)o1	none (no result: NS1 inh, Cycloheximide cs, Shiga toxin inh)
O=C(CCl)NCCCCCCCCCNC(=O)CCl	SARS PLP yeast inconclusive, Pf growth 96h 1.5µM, Pf growth 48h 1.9µM
O=C(C[n+]1ccccc1)Nc1ccc(Oc2ccccc2)cc1	Pf growth 48h 6.6µM
COc1ccc(-c2[nH]ncc2CNC(C)c2cn(C)nc2C)c(F)c1 (configuration not stated)	none
CCCCOc1ccc(-c2cnc3ccccc3n2)cc1	Pf growth 96h inconclusive, Cycloheximide cs 45, Shiga toxin inh 60
CCOc1ccc(CSCCNC(=S)Nc2ccc(OC)cc2)cc1	Pf growth 96h inconclusive, Pf growth 48h 8.3µM
CCCSc1nnc(NC(=O)CCc2ccccc2)s1	none
O=C(O)C(=O)/C(=C\c1cccc(Cl)c1)c1ccc2ccccc2n1	Cycloheximide cs 93, Shiga toxin inh 110
COc1ccc(C(=O)CSc2nnc3n2CCCN3C(=O)Nc2ccccc2)cc1	Pf growth 96h inconclusive
COC(=O)Cc1ccc(NC(=S)NNC(=O)C2CC2)cc1	none
O=C(Nc1cc(Cl)cc(Cl)c1)c1cccnc1	Pf growth 48h inconclusive (no result: Shiga toxin inh)
C/C(=N\Nc1nccnc1Cl)c1ccc(Cl)c(Cl)c1	Cycloheximide cs 28.7 (no result: Shiga toxin inh)
CC(=O)c1sc(NC(=O)COc2ccc(Cl)cc2C)nc1C	Pf growth 48h inconclusive, Cycloheximide cs 28
